From PubChem BioAssay (Tox21) come the findings set out here.

“And” between values parts separate entries of the source, which are not always exact repeats. Equal entries are not always repeated. Inconclusive results are not listed. Some structures have more than one record in an assay (separate samples or runs), and their calls can disagree. The source made the active and inactive calls. Unless noted, calls follow the shape of the dose curve; as a rule, active = well fitted curve in the direction sought with a large enough effect in the repeat runs; inconclusive = weak or mixed curves; inactive = no such curve, though single readings can be large; an effect the other way counts as inactive or inconclusive.

A short description of assay [1]: qHTS assay to identify aromatase inhibitors - cell viability counter screen (AID 743084).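 Also: cells stimulated with testosterone during compound exposure; nearly all actives have a fitted effect of over 55% in size.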 Also: potency is read from the fitted curve at half-maximal effect. A general note: Quantitative high-throughput screening tests each substance at several concentrations.
Assay [2] has as its target Aryl hydrocarbon receptor (Homo sapiens) (UniProt P35869). The assay can be described thus: qHTS assay to identify small molecule that activate the aryl hydrocarbon receptor (AhR) signaling pathway (AID 743085). Also: nearly all actives have a fitted effect of over 15% in size. Also: potency is read from the fitted curve at half-maximal effect.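 As to activation: HG2L7.5c1 human HepG2 liver cells with stably integrated DRE-driven firefly reporter; series mostly up to about 70 µM.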 The essentials: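 A multiplexed format paired cell viability (CellTiter-Fluor fluorescence) with AhR-dependent luciferase output (ONE-Glo luminescence) in the same wells of HepG2 DRE-luc cells after 24 h compound exposure at 37C.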

Assay [3] in a line: qHTS assay to identify small molecule that activate the aryl hydrocarbon receptor (AhR) signaling pathway - cell viability counter screen (AID 743086). Also: nearly all actives have a fitted effect of over 45% in size. Also: potency is read from the fitted curve at half-maximal effect. A digest of the protocol: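 HepG2-AhR-luc (HG2L7.5c1) cells, 4000/well, treated 24 h at 37 C with compound; viability measured as CellTiter-Fluor fluorescence after 30 min in the same wells as the luciferase read.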
A short description of assay [4]: qHTS assay to identify small molecule antagonists of the peroxisome proliferator-activated receptor gamma (PPARg) signaling pathway - cell viability counter screen (AID 743194). Also: nearly all actives have a fitted effect of over 55% in size. The settings on record: Potency: co-treated with 50 nM rosiglitazone unless noted. The essentials: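 Cytotoxicity counter screen in PPARg-bla HEK293H cells, same wells as reporter assay. Compounds plus 50 nM rosiglitazone (final) for 17 h at 37 C, then viability read by CellTiter-Glo luminescence.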

Assay [5] is described as follows: qHTS assay for small molecule agonists of the antioxidant response element (ARE) signaling pathway (AID 743202; active = well fitted activation curve with a large enough effect in the signal ratio in the repeat runs, not every such curve was filed as active; the % refers to the signal ratio; also: potency is read from the fitted curve at half-maximal effect). The essentials: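 HepG2 ARE-bla cells; 16 h treatment at 37 C; FRET-based beta-lactamase fluorescence read after 2 h substrate incubation at room temperature.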
The nature of assay [6]: qHTS assay for small molecule agonists of the antioxidant response element (ARE) signaling pathway - cell viability counter screen (AID 743203; calls by dose curve; also: nearly all actives have a fitted effect of over 55% in size; also: potency is read from the fitted curve at half-maximal effect). The essentials: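 Luminescence read-out (CellTiter-Glo, 30 min at room temperature) measured cell viability in the same wells as the ARE beta-lactamase reporter. HepG2 ARE-bla cells were treated with compounds for 16 hrs at 37C/5% CO2.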

A short description of assay [7]: qHTS assay for small molecule activators of the heat shock response signaling pathway - cell viability counter screen (AID 743209). Also: nearly all actives have a fitted effect of over 50% in size. Also: potency is read from the fitted curve at half-maximal effect. A digest of the protocol: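 HSE-bla HeLa; 1500 cells/well; overnight 37 C, 5% CO2; compound 5 h 37 C; LiveBLAzer B/G substrate 2.5 h RT; CellTiter-Glo 30 min RT; luminescence.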
Assay [8] in a line: qHTS assay for small molecule activators of the heat shock response signaling pathway (AID 743210; active = well fitted activation curve with a large enough effect in the signal ratio in the repeat runs, with a control signal flat, not every such curve was filed as active; the % refers to the signal ratio;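 also: HeLa cells with beta-lactamase reporter driven by heat shock elements; series mostly up to about 63 µM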). The essentials:
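Following overnight attachment, HSE-bla HeLa cells received test compounds for 5 h at 37 C; beta-lactamase activity was then detected via FRET substrate fluorescence.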

Assay [9] in a line: qHTS assay to identify small molecule agonists of the peroxisome proliferator-activated receptor delta (PPARd) signaling pathway - cell viability counter screen (AID 743211). Also: nearly all actives have a fitted effect of over 55% in size. Also: potency is read from the fitted curve at half-maximal effect. The essentials: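 Tox21 library compounds, delivered in DMSO, were incubated 17 h with PPARd-bla HEK293H cells; cytotoxicity was taken from CellTiter-Glo luminescence read 30 min after reagent addition.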

Assay [10] can be described thus: qHTS assay to identify small molecule antagonists of the peroxisome proliferator-activated receptor delta (PPARd) signaling pathway - cell viability counter screen (AID 743213). Also: nearly all actives have a fitted effect of over 50% in size. Also: potency is read from the fitted curve at half-maximal effect. A digest of the protocol:
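HEK293H cells with the PPARd UAS-bla reporter, co-treated 17 h at 37 C with compounds and L165041 (300 nM final), were lysed with CellTiter-Glo. Luminescence indicated viable cell content.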

Assay [11] is described as follows: qHTS assay to identify small molecule agonists of the farnesoid-X-receptor (FXR) signaling pathway - cell viability counter screen (AID 743218). Also: nearly all actives have a fitted effect of over 45% in size. Also: potency is read from the fitted curve at half-maximal effect. The essentials: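 Luminescence from CellTiter-Glo, read after 30 min at RT, reports viability of GeneBLAzer FXR-UAS-bla HEK 293T cells treated 16 h with compounds in the wells used for the beta-lactamase reporter.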
Assay [12] in a line: qHTS assay to identify small molecule antagonists of the farnesoid-X-receptor (FXR) signaling pathway - cell viability counter screen (AID 743221; active = well fitted cell-killing curve with a large enough effect in the repeat runs, not every such curve was filed as active; also: nearly all actives have a fitted effect of over 50% in size; also: potency is read from the fitted curve at half-maximal effect). The essentials:
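Cytotoxicity is taken from ATP luminescence (CellTiter-Glo, 30 min, room temperature) in FXR-bla HEK 293T cells previously incubated 16 h at 37 C with compound and chenodeoxycholic acid at 50 uM final.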

The target of assay [13] is Peroxisome proliferator-activated receptor gamma (Homo sapiens) (UniProt P37231). The assay can be described thus: qHTS assay to identify small molecule agonists of the peroxisome proliferator-activated receptor gamma (PPARg) signaling pathway (AID 743094; active = well fitted activation curve with a large enough effect in the signal ratio in the repeat runs, not every such curve was filed as active; the % refers to the signal ratio). A digest of the protocol:
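HEK293H PPARg-bla cells, 5 h settle at 37C/5% CO2; compound (DMSO) 17 h, 37C; B/G FRET substrate 1 h RT; fluorescence intensity read-out. qHTS format.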

For assay [14] the target is unchanged. The assay can be described thus: qHTS assay to identify small molecule antagonists of the peroxisome proliferator-activated receptor gamma (PPARg) signaling pathway (AID 743191; calls by dose curve; also: series mostly up to about 63 µM; nearly all actives have a fitted effect of over 30% in size). A digest of the protocol:
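GeneBLAzer PPARg UAS-bla HEK293H cells, 5 h post-plating, exposed to compounds 17 h at 37C. LiveBLAzer B/G FRET substrate added for 1 h at room temperature; beta-lactamase reporter read by fluorescence intensity.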

In assay [15] the target is Bile acid receptor (Homo sapiens) (UniProt Q96RI1). The assay can be described thus: qHTS assay to identify small molecule antagonists of the farnesoid-X-receptor (FXR) signaling pathway (AID 743217; active = well fitted inhibition curve with a large enough effect in the signal ratio in the repeat runs, not every such curve was filed as active; the % refers to the signal ratio; also: potency is read from the fitted curve at half-maximal effect). The essentials: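 Read-out: beta-lactamase FRET fluorescence (LiveBLAzer B/G substrate, 2 h, room temperature) in GeneBLAzer FXR-UAS-bla HEK 293T cells. Compounds were co-dosed with 50 uM chenodeoxycholic acid (final) and incubated 16 h at 37 °C.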

The target of assay [16] is Vitamin D3 receptor (Homo sapiens) (UniProt P11473). Kind of assay: qHTS assay to identify small molecule agonists of the vitamin D receptor (VDR) signaling pathway (AID 743222; calls by dose curve). The essentials:
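Beta-lactamase reporter readout (LiveBLAzer B/G FRET, 2 h RT) in VDR-bla cells after 16 h compound treatment at 37C, 5% CO2; cells pre-incubated 4 h before pin transfer of DMSO solutions.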

For assay [17] the target is unchanged. Kind of assay: qHTS assay to identify small molecule antagonists of the vitamin D receptor (VDR) signaling pathway (AID 743223; active = well fitted inhibition curve with a large enough effect in the signal ratio in the repeat runs, not every such curve was filed as active; the % refers to the signal ratio; also: potency is read from the fitted curve at half-maximal effect). The essentials:
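Quantitative HTS in VDR-bla reporter cells stimulated with 1alpha,25-dihydroxyvitamin D3, 3 nM final. Compound exposure 16 h, 37C, 5% CO2. Read-out: beta-lactamase FRET substrate fluorescence, 2 h RT.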

Assay [18] concerns the target Peroxisome proliferator-activated receptor delta (Homo sapiens) (UniProt Q03181). Kind of assay: qHTS assay to identify small molecule agonists of the peroxisome proliferator-activated receptor delta (PPARd) signaling pathway (AID 743212; calls by dose curve). The essentials: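 Tox21 library screened in GeneBLAzer PPARd UAS-bla HEK293H cells. After compound treatment at 37 C, a FRET-based beta-lactamase substrate was applied for 2 h and fluorescence recorded.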

Assay [19] has the same target. The assay can be described thus: qHTS assay to identify small molecule antagonists of the peroxisome proliferator-activated receptor delta (PPARd) signaling pathway (AID 743215; active = well fitted inhibition curve with a large enough effect in the signal ratio in the repeat runs, not every such curve was filed as active; the % refers to the signal ratio;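 also: cells stimulated with agonist L165041 at 300 nM final during compound exposure; series mostly up to about 62 µM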). The essentials:
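HEK293H GeneBLAzer PPARd UAS-bla reporter cells; cpd + L165041 300 nM final, 17 h 37 C; LiveBLAzer B/G FRET substrate 2 h RT; fluorescence intensity read-out. Antagonist mode.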

Chain of Peroxisome proliferator-activated receptor gamma (Homo sapiens) (P37231 whole entry, looked up): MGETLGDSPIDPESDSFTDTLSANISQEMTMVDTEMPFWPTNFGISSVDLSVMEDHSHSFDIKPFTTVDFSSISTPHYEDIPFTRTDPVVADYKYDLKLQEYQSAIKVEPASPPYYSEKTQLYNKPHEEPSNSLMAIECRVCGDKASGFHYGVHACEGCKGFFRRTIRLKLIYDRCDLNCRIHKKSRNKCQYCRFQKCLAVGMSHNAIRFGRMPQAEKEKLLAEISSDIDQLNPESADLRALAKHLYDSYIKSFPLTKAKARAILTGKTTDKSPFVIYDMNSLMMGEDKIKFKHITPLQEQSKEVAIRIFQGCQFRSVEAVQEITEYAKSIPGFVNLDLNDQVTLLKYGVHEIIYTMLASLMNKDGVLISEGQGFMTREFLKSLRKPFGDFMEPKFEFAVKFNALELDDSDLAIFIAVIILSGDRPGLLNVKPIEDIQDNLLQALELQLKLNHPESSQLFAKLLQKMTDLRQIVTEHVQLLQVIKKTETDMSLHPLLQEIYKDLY
Chain of Peroxisome proliferator-activated receptor delta (Homo sapiens) (Q03181 whole entry, looked up): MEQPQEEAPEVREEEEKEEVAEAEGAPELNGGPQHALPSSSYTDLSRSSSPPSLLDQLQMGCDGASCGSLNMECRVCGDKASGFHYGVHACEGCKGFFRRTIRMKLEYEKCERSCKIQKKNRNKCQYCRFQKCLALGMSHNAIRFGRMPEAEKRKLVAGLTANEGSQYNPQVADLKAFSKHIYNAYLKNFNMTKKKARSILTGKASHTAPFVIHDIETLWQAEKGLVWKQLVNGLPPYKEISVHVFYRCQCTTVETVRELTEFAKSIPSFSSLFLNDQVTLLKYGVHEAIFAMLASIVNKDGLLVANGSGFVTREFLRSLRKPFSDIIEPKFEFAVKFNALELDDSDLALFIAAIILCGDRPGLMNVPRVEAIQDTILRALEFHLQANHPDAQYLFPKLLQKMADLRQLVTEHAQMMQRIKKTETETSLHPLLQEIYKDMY
Chain of Aryl hydrocarbon receptor (Homo sapiens) (P35869 whole entry, looked up): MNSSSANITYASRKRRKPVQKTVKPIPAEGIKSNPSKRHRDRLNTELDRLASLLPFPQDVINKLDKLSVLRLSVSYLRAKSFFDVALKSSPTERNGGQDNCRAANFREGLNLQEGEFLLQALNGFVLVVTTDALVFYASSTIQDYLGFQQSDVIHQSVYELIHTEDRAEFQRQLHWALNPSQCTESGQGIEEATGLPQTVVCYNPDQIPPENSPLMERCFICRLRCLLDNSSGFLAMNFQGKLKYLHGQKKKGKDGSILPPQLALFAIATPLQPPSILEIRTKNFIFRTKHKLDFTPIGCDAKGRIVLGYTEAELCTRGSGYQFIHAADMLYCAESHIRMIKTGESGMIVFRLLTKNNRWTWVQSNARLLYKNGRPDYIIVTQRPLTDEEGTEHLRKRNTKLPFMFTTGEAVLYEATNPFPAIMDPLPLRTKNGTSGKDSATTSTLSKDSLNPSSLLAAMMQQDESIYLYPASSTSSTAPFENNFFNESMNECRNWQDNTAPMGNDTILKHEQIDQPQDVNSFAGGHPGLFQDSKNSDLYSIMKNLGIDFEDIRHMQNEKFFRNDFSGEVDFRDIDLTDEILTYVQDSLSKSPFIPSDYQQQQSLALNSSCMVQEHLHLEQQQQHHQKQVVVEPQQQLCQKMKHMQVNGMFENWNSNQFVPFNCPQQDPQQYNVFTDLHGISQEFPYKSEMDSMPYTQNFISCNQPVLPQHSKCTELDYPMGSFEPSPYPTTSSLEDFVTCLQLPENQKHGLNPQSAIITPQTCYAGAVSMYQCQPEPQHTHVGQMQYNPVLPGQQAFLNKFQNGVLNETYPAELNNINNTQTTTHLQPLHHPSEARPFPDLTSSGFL
Chain of Vitamin D3 receptor (Homo sapiens) (P11473 whole entry, looked up): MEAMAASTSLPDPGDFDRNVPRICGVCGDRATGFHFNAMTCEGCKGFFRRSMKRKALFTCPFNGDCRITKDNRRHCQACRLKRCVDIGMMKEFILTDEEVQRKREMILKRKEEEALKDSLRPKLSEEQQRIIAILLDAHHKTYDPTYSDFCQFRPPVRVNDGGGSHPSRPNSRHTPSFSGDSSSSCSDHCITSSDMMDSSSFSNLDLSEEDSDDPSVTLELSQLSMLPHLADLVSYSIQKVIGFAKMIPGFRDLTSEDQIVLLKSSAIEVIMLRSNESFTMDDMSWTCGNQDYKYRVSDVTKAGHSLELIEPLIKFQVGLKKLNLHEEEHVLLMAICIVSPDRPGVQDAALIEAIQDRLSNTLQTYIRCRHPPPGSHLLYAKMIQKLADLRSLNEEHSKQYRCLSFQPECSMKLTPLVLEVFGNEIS
Chain of Bile acid receptor (Homo sapiens) (Q96RI1 whole entry, looked up): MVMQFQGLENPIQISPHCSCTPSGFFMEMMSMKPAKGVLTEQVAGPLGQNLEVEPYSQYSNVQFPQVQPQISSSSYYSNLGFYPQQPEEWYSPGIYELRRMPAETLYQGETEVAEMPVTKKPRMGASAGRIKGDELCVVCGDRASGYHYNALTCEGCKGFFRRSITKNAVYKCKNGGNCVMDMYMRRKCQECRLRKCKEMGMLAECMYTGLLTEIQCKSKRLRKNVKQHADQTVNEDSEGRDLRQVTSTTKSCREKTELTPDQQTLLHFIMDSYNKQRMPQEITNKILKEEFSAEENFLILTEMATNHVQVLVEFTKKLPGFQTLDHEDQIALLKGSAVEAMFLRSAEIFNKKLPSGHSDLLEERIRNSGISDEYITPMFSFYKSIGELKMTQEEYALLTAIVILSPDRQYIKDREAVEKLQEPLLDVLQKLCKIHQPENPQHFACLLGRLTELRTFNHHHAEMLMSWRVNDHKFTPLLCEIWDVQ

As for `CCCC[n+]1cccc(C)c1`, the Potency result in assay [1], in assay [2], in [3], in [4], in assay [6] and in assay [7] was “inactive” in each case. The Potency result in assay [9], in assay [10], in [11] and in [12] was “inactive” in each case. Also, in [5], the Potency is 60.9 µM (active) and inactive. The result in assay [8] was inactive.

In the case of `O=S(=O)(O)O`, the Potency result in assay [1], in [2], in assay [3], in assay [5], in [6] and in [7] was “inactive” throughout. For the same molecule, the Potency result in assay [9], in assay [10], in [11] and in assay [12] was “inactive” throughout.

Consider `O=[N+]([O-])c1ccccc1O`, for which the Potency result in [1], in assay [2], in [14], in assay [5], in [6] and in assay [7] was “inactive” each time. The Potency result in assay [9], in [10], in assay [11] and in assay [12] was “inactive” throughout. In addition, the result in [13] and in [8] was inactive.

Regarding `CC(=O)[O][Hg][c]1ccccc1`, the Potency in [1] was 5.31 µM (active) and 1.36 µM (active) and 770 nM (active); in assay [3], 9.44 µM (active) and 4.29 µM (active) and 4.86 µM (active); in assay [6] it was 762 nM (active) and 433 nM (active) and 1.19 µM (active); in [7], 1.22 µM (active) and 1.1 µM (active) and 2.11 µM (active); in [9], 611 nM (active) and 977 nM (active) and 2.98 µM (active); in [10] it was 1.53 µM (active) and 1.1 µM (active) and 1.68 µM (active). The Potency in assay [15] is 776 nM (active); in [11], 968 nM (active) and 871 nM (active) and 2.11 µM (active); in [12], 1.09 µM (active) and 1.1 µM (active) and 2.98 µM (active); in [17], 863 nM (active) and 2.13 µM (active). For the same molecule, the Potency entry in [2] is “inactive”. In addition, the molecule was classed as inactive in assay [16].

As for `CNC`, the Potency entry in [1], in assay [2], in [14], in assay [5], in assay [6] and in assay [7] was “inactive” in each case. For the same molecule, the Potency entry in assay [9], in [10], in assay [11], in [12] and in assay [17] was “inactive” throughout. Moreover, the molecule was called inactive in assay [13], in [8], in assay [18], in assay [19] and in assay [16].

Take `CCCCn1cc[n+](C)c1C`: the Potency entry in assay [1], in [2], in assay [3], in assay [6], in assay [7] and in [9] was “inactive” throughout. Besides, the Potency result in assay [10], in assay [11] and in assay [12] was “inactive” in each case. In addition, the Potency in assay [5] is 60.8 µM (active) and 54.7 µM (active) and 61.6 µM (active). The call in assay [8] was inactive.

In the case of `O=C(O)CC(O)(CC(=O)O)C(=O)O`, the Potency entry in assay [1], in assay [2], in assay [3], in [14], in assay [4] and in assay [5] was “inactive” throughout. Also, the Potency entry in [6], in [7], in assay [9], in assay [10], in assay [11] and in assay [12] was “inactive” throughout. Further, in assay [17], the Potency result was “inactive”. Moreover, the call in assay [13], in assay [8], in [18], in [19] and in assay [16] was inactive.

With `COc1ccccc1N`, the Potency entry in assay [1], in [14], in assay [4], in assay [5], in [6] and in [7] was “inactive” each time. In addition, the Potency result in assay [9], in assay [10], in [11] and in assay [12] was “inactive” in each case. For the same molecule, in assay [2], the Potency was 54.4 µM (active) and inactive. In addition, the molecule was called inactive in assay [13] and in assay [8].
